Screening data from PubChem.
TDP1 cell CPT: DT40-hTDP1 cell growth loss with CPT | Potency, µM (series often up to 46.2 µM), actives largely listed as inhibitors | 420,000 compounds, 12% hits | AID 686979 | chicken DT40 Tdp1-/-;hTDP1 cells + 20 nM CPT, ATP luminescence, 48 h; further: nearly all actives have a fitted effect of over 55% in size
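Chicken DT40 Tdp1-/- cells stably complemented with human TDP1 were seeded at 400 cells/well in medium containing 20 nM camptothecin, exposed to pin-transferred compounds, and grown at 37 °C for at least 48 hr. Viability was read as ATP luminescence.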
ELG1 DNA repair: blocks ELG1-dependent DNA repair in HEK293T cells | Potency, µM (series often up to 46.1 µM), usual class: inhibitors | HEK293T ELG1-luciferase reporter, luminescence, 16 h; DNA damage induced by 5-fluorouridine | AID 504467 | 330,000 compounds, 2.3% hits; further: nearly all actives have a fitted effect of over 55% in size
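5-Fluorouridine DNA damage + compound/DMSO, 2,000 cells/well, 16 h, 37 °C/5% CO2. ONE-Glo, 30 min RT, luminescence. Readout = decrease in reporter signal.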
TDP1 cell noCPT: qHTS for Inhibitors of human tyrosyl-DNA phosphodiesterase 1 (TDP1): qHTS in cells in absence of CPT; DT40 Tdp1-/- hTDP1 cells, no CPT, ATP luminescence, 48 h; Potency, µM (doses to about 46.2 µM), usual class: inhibitors; 420,000 compounds, 15% hits; AID 686978, 2013; further: nearly all actives have a fitted effect of over 55% in size
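Growth kinetics read by CellTiter-Glo luminescence after ≥48 hr at 37 °C. Cells: DT40 Tdp1-/- stably carrying human TDP1, 400 per well, compound exposure in the absence of CPT (DMSO vehicle).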
ALOX12 inh: ALOX12 (human) lipoxygenase inhibition. purified 12hLO, xylenol orange hydroperoxide absorbance. Potency, µM (titrated, usually from 108 µM), usual class: inhibitors. 580,000 compounds, 1.1% hits
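Purified human 12hLO (150 nM final) in 25 mM Hepes, 0.01% Triton X-100, pH 7.0 was preincubated 15 min at room temperature with compound. Then 40 uM arachidonic acid was added, 30 min. Hydroperoxide was read by Fe-XO absorbance ratio 573/405 nm.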
Gal4-VP16 FLuc: Gal4-VP16 reporter inhibition counter-screen. Drosophila S2 Gal4-VP16 UAS-luciferase, luminescence, 20 h. Potency, µM (highest dose often 53.6 µM), actives largely listed as inhibitors. 310,000 compounds, 3.5% hits;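 further: Gal4-VP16 expression switched on by copper sulfate through the metallothionein promoter; nearly all actives have a fitted effect of over 50% in size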
RORg inh: ROR gamma (mouse) transcription inhibition; Potency, µM (titrated, usually from 53.6 µM), usual class: inhibitors; Drosophila S2 Gal4-RORgamma UAS-luciferase reporter, 20 h; 310,000 compounds, 5.4% hits; P51450; further: nearly all actives have a fitted effect of over 60% in size
Target sequence (P51450 whole entry, looked up, the tested form may be a part): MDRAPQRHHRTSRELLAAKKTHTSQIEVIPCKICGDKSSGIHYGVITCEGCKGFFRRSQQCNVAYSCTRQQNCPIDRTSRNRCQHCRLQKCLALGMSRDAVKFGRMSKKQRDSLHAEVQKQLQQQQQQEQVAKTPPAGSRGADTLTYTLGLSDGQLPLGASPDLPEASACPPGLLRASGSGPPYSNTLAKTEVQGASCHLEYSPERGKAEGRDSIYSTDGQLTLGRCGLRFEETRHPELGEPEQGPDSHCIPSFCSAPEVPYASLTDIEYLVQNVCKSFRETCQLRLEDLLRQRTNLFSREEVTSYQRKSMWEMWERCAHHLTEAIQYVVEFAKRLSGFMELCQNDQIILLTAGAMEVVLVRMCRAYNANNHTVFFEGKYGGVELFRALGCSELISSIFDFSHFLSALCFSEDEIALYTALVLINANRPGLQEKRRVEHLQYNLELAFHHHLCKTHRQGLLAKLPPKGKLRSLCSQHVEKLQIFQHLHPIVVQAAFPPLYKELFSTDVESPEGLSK
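Luminescence from a UAS-regulated Photinus luciferase reporter in stably transfected Drosophila Schneider cells is measured; decreased signal marks ROR gamma inhibition. Fusion expression is induced by 700 uM copper sulfate for 20 hr.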
A number is an active result; – = inactive; ? = inconclusive; · = no result shown; ! = repeats disagree; [ ] = remark or other dose. Sampled rows, rich in hits. Any-hit rate of the full collection: about 15%. The call rests on the fitted dose curve; in most records, active means well fitted curve in the direction sought with a large enough effect; inconclusive means small, poorly fitted or top-dose-only effect, or another doubt; inactive means no such curve, though single readings can be large; an effect the other way counts as inactive or inconclusive.

SMILES	TDP1 cell CPT	ELG1 DNA repair	TDP1 cell noCPT	ALOX12 inh	Gal4-VP16 FLuc	RORg inh
O=C(Nc1ccc(Cl)c(Cl)c1)Oc1ccc(NC(=O)c2ccco2)cc1	?	–	26µM	–	–	–
CSC(=S)N/N=C/c1ccc(Br)cc1	–	–	–	–	1.8µM	0.32µM
CCCCCn1c(NCCO)nc2c1c(=O)[nH]c(=O)n2C	·	·	·	–	·	·
O=C1Nc2ccc(-c3ccccc3F)cc2C(=O)N2CCN(C(=O)NC3CCCCC3)C[C@H]12	·	·	·	–	·	·
CCCCCCCCN1C(=O)[C@H](CC(=O)NCCCOC)C[C@@]2(C(=O)OC)CCCCC=C12	?	·	16µM	–	·	·
CN(Cc1cccn1C)C(=O)C1CC1	·	·	·	–	·	·
CCc1nccn1CC(=O)Nc1nn(C)c2cccc(Oc3cccnc3)c12	·	·	·	–	·	·
COc1ccc(CCNC(=O)CSc2nnc(-c3ccccc3)c3ccccc23)cc1OC	16.4µM	?	?	–	–	–
Clc1ccc(CN2CCCCCC2)cc1	–	–	–	0.79µM	–	–
CC(C)CCCC(C)NC(=O)c1cc(S(=O)(=O)N2CCCCC2)ccc1N1CCOCC1 (configuration not stated)	23µM	11µM	13µM	–	·	·
COc1ccc(OC)c(NS(=O)(=O)c2ccc(NC(C)=O)cc2)c1	–	–	?	–	–	–
Cc1ccc2[nH]c(=O)c(CN(Cc3ccco3)S(=O)(=O)c3c(C)ccc4nsnc34)cc2c1	?	?	?	–	–	–
CC(C)CNC(=O)C1(C)CCCN1Cc1ccccc1OC(F)F (configuration not stated)	21µM	·	23µM	–	·	·
CCOc1ccc(OCC)c(NC(=O)CSc2nc3c(c(=O)n(C)c(=O)n3C)n2CC)c1	?	?	23µM	–	–	–
COc1ccc(/C=C2\SC(=O)N(CC(=O)NC3C=CS(=O)(=O)C3)C2=O)cc1 (configuration not stated)	?	–	?	–	–	–
COc1ccc(N2CCN(C(=O)c3cc(S(=O)(=O)N4CCCCCC4)ccc3OC)CC2)cc1	?	–	16µM	–	·	·
CCc1cc(=O)n(CC(=O)Nc2ccc(C(F)(F)F)cc2)c(N2CCOCC2)n1	·	·	·	–	·	·
S=c1[nH]nc(-c2ccco2)n1/N=C/c1ccc(Cl)cc1	–	–	–	?	4µM	4.5µM
Cc1nc(S(=O)(=O)N2CCC(C(=O)N3CCN(c4ccccc4)CC3)CC2)cn1C	·	·	·	–	·	·
CN(c1ccc(C(=O)N/N=C/c2cccc([N+](=O)[O-])c2)cc1)S(=O)(=O)c1ccccc1	8.2µM	?	?	–	–	?
COc1ccc(C(=O)Nc2ccc(S(=O)(=O)N(C)c3ccccc3)cc2)cc1	–	·	16µM	–	·	·
Cc1ccc(-c2noc(CSc3nnc(Cc4cccs4)n3-c3ccccc3)n2)cc1	21µM	–	21µM	–	–	–
O=C(/C=C/c1ccc(F)cc1)NCCC1=CCCCC1	21µM	?	16µM	–	?	–
Cc1ccc(/C=N/NC(=O)c2cccs2)s1	–	?	–	–	11µM	11µM
CC(C)(O)CCc1ccc(C(=O)NCCSc2ccccn2)cc1	·	·	·	–	·	·
SMILES	TDP1 cell CPT	ELG1 DNA repair	TDP1 cell noCPT	ALOX12 inh	Gal4-VP16 FLuc	RORg inh
CC(NC(=O)c1ccc(Cl)cc1)C12CC3CC(CC(C3)C1)C2 (configuration not stated)	·	·	·	–	·	·
Fc1ccccc1-c1cc2c(cn1)CN(Cc1cccnc1)CCN2	·	·	·	–	·	·
O=C(Nc1cc(Cl)ccc1-n1cncn1)c1ccc([N+](=O)[O-])o1	7.31µM	–	10.3µM	–	·	·
O=C(Nc1cccc([N+](=O)[O-])c1)c1cccc(C(=O)Nc2cccc([N+](=O)[O-])c2)c1	?	?	7.31µM	–	–	–
CCOc1ccc(N2C(=O)CCC2(C)C(=O)NC2CCCC2)cc1 (configuration not stated)	·	·	·	–	·	·
COCC1CN(C(C)=O)CC12CCN(C(=O)c1cc(Cl)ccc1OC)CC2 (configuration not stated)	·	·	·	–	·	·
COC(=O)c1cc(NCc2ccc(C)cc2)ccc1N1CCOCC1	·	·	·	–	·	·
CCCCC(=O)NC1(C(F)(F)F)C(=O)N(Cc2ccccc2)C(C)=C1C(=O)c1ccccc1 (configuration not stated)	·	·	·	–	·	·
CCCCNC(=O)C1CCCN(S(=O)(=O)c2c(C)noc2/C=C/c2cccs2)C1 (configuration not stated)	?	?	13µM	–	?	?
COc1cccc(NC(=O)CSc2nnc(-c3ccc(C)cc3)c(=O)[nH]2)c1	·	·	·	–	·	·
CCc1ccccc1Oc1nc(NC(C)C)nc2ccsc12	?	·	?	–	·	·
N/C(Cc1ccc(Cl)cc1Cl)=N\OC(=O)c1cccs1	–	–	–	–	?	13µM
O=C(NCC1(N2CCOCC2)CCCCC1)C1CCN(C(=O)c2ccc(Cl)cc2)CC1	·	·	·	–	·	·
CC(=O)N1c2ccc(S(=O)(=O)N3CCC(C(=O)Nc4ccc(C)cn4)CC3)cc2CC1C (configuration not stated)	?	?	?	?	–	–
Cc1sc2cc(C(=O)NCC3CC3)[nH]c2c1CN1CCCCC1	·	·	·	–	·	·
CC(C)Nc1nc(Nc2ccc(F)cc2)c2sccc2n1	26µM	·	?	?	·	·
COC(=O)c1ccc2c(=O)n(CCCCCC(=O)N3CCN(c4ccc(F)cc4)CC3)c(=O)[nH]c2c1	16µM	2.9µM	12µM	–	–	–
CC(C)(C)c1ccc(C(CNC(=O)c2cc(-c3cccs3)on2)N2CCOCC2)cc1 (configuration not stated)	·	·	·	–	·	·
Cc1cccc(NC(=S)N(CCN(C)C)Cc2cccs2)c1	–	–	–	?	–[10 µM]	11µM
O=C(N/N=C/c1ccc(Sc2ccccn2)o1)c1cc2ccccc2cc1O	–	–	–	?	–[0.365 µM]	15.8µM
CC(NC(=O)CSc1nncn1-c1ccccc1)c1cccc2ccccc12 (configuration not stated)	·	·	·	–	·	·
Cc1noc(/C=C/c2cccs2)c1S(=O)(=O)N1CCC(C(=O)Nc2ccc(F)c(Cl)c2)CC1	13µM	·	14.6µM	?	·	·
S=c1[nH]c2cc(-c3ccccc3)ccc2o1	–	?	–	–	13µM	10µM
COc1ccccc1/C=C/c1ccc2cccc(O)c2n1	?	?	?	?	?	4µM
C=C[C@]1(C)C[C@@H](OC(=O)CSC(C)(C)CNC(=O)[C@H](N)C(C)C)[C@]2(C)[C@H](C)CC[C@]3(CCC(=O)[C@H]32)[C@@H](C)[C@@H]1O	0.24µM	·	0.27µM	·	·	·
CCC1=C[C@@H]2CN(C1)Cc1c([nH]c3ccccc13)[C@@](C(=O)OC)(c1cc3c(cc1OC)N(C)[C@H]1[C@@](O)(C(=O)OC)[C@H](OC(C)=O)[C@]4(CC)C=CCN5CC[C@]31[C@@H]54)C2	0.06µM	·	0.053µM	·	–	–
CNC(=O)[C@@H]1C[C@H](Oc2cccnc2)CN1C(=O)C1CCCC1	·	·	·	–	·	·
C/C(=N\Nc1nc(C(C)(C)C)cs1)c1ccc(O)cc1	–	?	18.4µM	–	10µM	?
COc1ccc(S(=O)(=O)N2CCCCCC2)cc1C(=O)Nc1cc(C)ccn1	21µM	?	?	–	·	·
